Data on one sequence can be found in patent publication US20070207532, “Mutants Of O6-Alkylguanine-Dna Alkyltransferase” (published 2007).

For the test, the target named is AGT mutant of Example 4 (GST fusion) (Homo sapiens, UniProt P16455 SEQ:1-207, Gly131Lys, Gly132Thr, Met134Leu, Arg135Ser, Asn157Gly, Ser159Glu). Put plainly: competition; reactivity with BG-modified oligonucleotide. To be noted: tags: N-terminal GST (pGEX-2T); ssDNA; O6-benzylguanine at position 14. How it is done: Reactivity against DNA-based substrates measured with a BG-Cy3 assay: BG-Cy3 is prepared by reacting the previously described O⁶-(4-aminomethyl-benzyl)guanine (Keppler et al., NatureBiotechnol. 21:86-89, 2003) with the commercially available N-hydroxysuccinimide ester of Cy3, (Cy3-NHS, Amersham). The coupling reaction is performed at ambient temperature in N,N-dimethylformamide in the presence of 1 eq. of triethylamine. The BG-Cy3 conjugate is purified by reversed-phase HPLC on a C18-column by using linear gradients from 0.1% trifluoroacetic acid to acetonitrile. After solvent evaporation BG-Cy3 is dissolved in dimethyl sulfoxide and stored at −20° C. For measuring the reactivity with DNA-based substrates, a reaction mixture containing different concentrations (0 to 5 µM) of oligonucleotide SEQ ID NO:2 (modified in position 14), GST-AGT fusion protein at 0.2 µM and BG-Cy3 at […] in reaction buffer (50 mM HEPES, pH 7.2, 1 mM DTT, […] BSA) is incubated in microtiterplates. Fluorescence of the Cy3 derivative (excitation 519 nm, emission at 572 nm) is measured on a Spectramax Gemini plate reader (Molecular Devices).
Sequence of AGT mutant of Example 4 (GST fusion) (P16455 whole entry G131K/G132T/M134L/R135S/N157G/S159E, the tested form may be a part): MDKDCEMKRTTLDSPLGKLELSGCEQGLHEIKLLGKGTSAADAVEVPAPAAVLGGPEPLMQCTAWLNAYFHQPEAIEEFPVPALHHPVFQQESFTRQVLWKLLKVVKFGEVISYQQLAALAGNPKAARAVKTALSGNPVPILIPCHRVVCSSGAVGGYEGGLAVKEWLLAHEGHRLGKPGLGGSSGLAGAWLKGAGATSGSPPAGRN
GTGGTGGGCAGCTGAGGCGTGG gave a binding signal of at least 1000 fold reduced vs PGEG-hAGT.
